The source of these data is paper PMC7819943, “Rice protein-binding microarrays: a tool to detect cis-acting elements near promoter regions in rice”.

Over roughly 35,000 sequences, “fluorescence intensity (a.u.)” has its median near 10,000; the highest 2% begin near 52,000. The sample as a whole holds a higher share of the highest values than the screen did.

The test deals with T1, OsWOX13 (Oryza sativa, UniProt Q5QMM3 1-267).
T1 sequence: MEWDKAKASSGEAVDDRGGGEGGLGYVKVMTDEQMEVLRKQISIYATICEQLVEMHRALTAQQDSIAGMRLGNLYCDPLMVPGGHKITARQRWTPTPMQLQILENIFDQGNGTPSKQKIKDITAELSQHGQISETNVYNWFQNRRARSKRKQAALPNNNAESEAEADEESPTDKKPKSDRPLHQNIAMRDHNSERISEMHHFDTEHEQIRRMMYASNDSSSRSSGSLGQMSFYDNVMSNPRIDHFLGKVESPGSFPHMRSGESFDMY
Kind of test: protein-binding microarray (RPBM); PBS, 2% BSA, 51.3 ng/ul salmon testes DNA, 50 uM zinc acetate, 200 nM TF, 25 C, 1 h; high values mean tight binding. The following applies: protein: recombinant; tags: N-terminal polyhistidine and DsRed monomer fusion (pET32a); label: CyDye5-dUTP incorporated in the synthesized complementary strand; 3' TTTTT single-stranded linker to array surface; dsDNA, one strand shown. The method in brief:
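An Axon 4000B scanner gave the binding signal as per-feature fluorescence intensity in arbitrary units. This followed washing of a custom Agilent array that had been incubated for 1 h at 25 °C with 200 nM protein in PBS, 2% BSA, salmon testes DNA and 50 µM zinc acetate. The proteins were transcription factors fused at the N-terminus to polyhistidine and DsRed, expressed in E. coli BL21-CodonPlus and purified on Ni–NTA.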
For “TCAAATAATTTCGGTCAGAAATTTCCGAAATTTTGGTAATCGGAGTCACCTAGTGCAG”, the binding signal is 7080 fluorescence intensity (a.u.). In the case of “AGCCTAATTAATCCGATATTAGTAAATGTTTACTGTAGCACGGAGTCACCTAGTGCAG” it was 15000 fluorescence intensity (a.u.). The result for “CGCGCCAATCATCTCCCGCTCCCTCTTATCCTCCCCTCTCCGGAGTCACCTAGTGCAG” reads 14100 fluorescence intensity (a.u.); that for “CCGTGCTCAACTACCCAATCACTCCAAATTAAGCTCGCATCGGAGTCACCTAGTGCAG”, 3750 fluorescence intensity (a.u.).

In the case of “GAAATAATTGATTGAATCCTATTCTATCCTCTAAAATTCCCGGAGTCACCTAGTGCAG”, the binding signal was 30900 fluorescence intensity (a.u.). In the case of “CCAAATTAAGTGGAAATTAATTTGCAAGCTGAGAACGATGCGGAGTCACCTAGTGCAG” it was 55000 fluorescence intensity (a.u.); in that of “CTCAATAATTAAGTTCTTGATTAACATTGATATTACTTTCCGGAGTCACCTAGTGCAG”, 24600 fluorescence intensity (a.u.); in that of “CATCCATCCAACTTAATTTGACAGCAACTCACTGCAGCTTCGGAGTCACCTAGTGCAG”, 12000 fluorescence intensity (a.u.). The result for “GAGATATAATTGATTAGAGTTACTTTCAATCTTTTCCGTGCGGAGTCACCTAGTGCAG” reads 62000 fluorescence intensity (a.u.); that for “AAGTCTAATTAATTCATAATTAGCACATGTTTACTGTAGCCGGAGTCACCTAGTGCAG”, 53800 fluorescence intensity (a.u.). In the case of “GAAATTAATAACAAATTAAAACCAGAGCCAGCTGACTGCTCGGAGTCACCTAGTGCAG” it was 21700 fluorescence intensity (a.u.); in that of “TCATTTCTCCAATCATAGGAGCTGGCGCATTGATCGATCACGGAGTCACCTAGTGCAG”, 6160 fluorescence intensity (a.u.).

As to “ATTAATGATTGATAGTCAGTCACTTAGCCATGTTATTTTGCGGAGTCACCTAGTGCAG”, the binding signal was 65500 fluorescence intensity (a.u.). In the case of “CATGTCTCAATAAATTGATCGTTGGCAAAATCGGTTAGTCCGGAGTCACCTAGTGCAG” it was 4980 fluorescence intensity (a.u.); in that of “TGGTGGTGGTGGTGGTAGGGTTAGGGGTAGGAGGGGTCTCCGGAGTCACCTAGTGCAG”, 8890 fluorescence intensity (a.u.). In the case of “CTTACGTGTAAATTGAAATTACATTGTAATTTACATTTGACGGAGTCACCTAGTGCAG” it was 34200 fluorescence intensity (a.u.). For the sequence “ATACTTGACAGGTTTTATGCATATAAGAAAATCTGTTTAACGGAGTCACCTAGTGCAG”, the binding signal is 7520 fluorescence intensity (a.u.). In the case of “ATTGATTGACCGAGCGCACTACTCTTTATCTTTTCGATTGCGGAGTCACCTAGTGCAG” it was 64900 fluorescence intensity (a.u.); in that of “ATTAATCCATAATTAGCAAATGTTTACTGTAGCATCACATCGGAGTCACCTAGTGCAG”, 13800 fluorescence intensity (a.u.). The result for “AAAATTCATGATTGATTTTGTAGTGGATCAACCTTGCCAACGGAGTCACCTAGTGCAG” reads 52400 fluorescence intensity (a.u.). As for “TTATAATTATTTGTGTTGCAATGTATGTTTTGTTTATATACGGAGTCACCTAGTGCAG”, the binding signal is 9980 fluorescence intensity (a.u.). The result for “AATAAAACTTACATGAGTTAATTGAGTGAGAAATTAATTCCGGAGTCACCTAGTGCAG” reads 4550 fluorescence intensity (a.u.); that for “AGAATTGATTAGCTCTTGTTTCTATCATGTTAAACACATTCGGAGTCACCTAGTGCAG”, 33000 fluorescence intensity (a.u.); that for “AACCCTAGATTGATTTTGCGTGTGCTGCGTGAAGACGGCACGGAGTCACCTAGTGCAG”, 41400 fluorescence intensity (a.u.). In the case of “TACTATGATTTTCTTTGAATTCAGGTCCTTGCGATTCCAGCGGAGTCACCTAGTGCAG” it was 3510 fluorescence intensity (a.u.). With “ATTAACTATAATTATCGGCTGCAATCTAATTCGAATGTAGCGGAGTCACCTAGTGCAG”, the binding signal was 30300 fluorescence intensity (a.u.). On to “CATAATTGCTGATATTTTGTCTTTGGAGTTTGATCCATGGCGGAGTCACCTAGTGCAG”, for which the binding signal is 44200 fluorescence intensity (a.u.). In the case of “AGAAAATTAATGTTCAACAAACTCGTCACAAATTAAGTTTCGGAGTCACCTAGTGCAG” it was 13600 fluorescence intensity (a.u.); in that of “AATTAATTTCTAAATACAATCATTATTCACCTCGTAATATCGGAGTCACCTAGTGCAG”, 7210 fluorescence intensity (a.u.). The result for “CACGATGATTGTTTGTATATGGAAACACCAAAATGGTCTACGGAGTCACCTAGTGCAG” reads 54700 fluorescence intensity (a.u.); that for “TAACGGATTGATACATCTGGTTACAAATGTGCACTACATACGGAGTCACCTAGTGCAG”, 3880 fluorescence intensity (a.u.); that for “TCTAATTAGTAAACTGTAGTAGTGAGCAAATTGTACTAGACGGAGTCACCTAGTGCAG”, 20900 fluorescence intensity (a.u.). The result for “AATCTTTTCTTAATTCTATAATTATCCTTAACGAATTAGTCGGAGTCACCTAGTGCAG” reads 4150 fluorescence intensity (a.u.). For the sequence “AAAAGAATAATTTATTGTCTTGTTCAGTTAATCCCTCCCTCGGAGTCACCTAGTGCAG”, the binding signal is 3330 fluorescence intensity (a.u.). “AAAACAAATTTTATTATAAATATACGTTTAACTAACTTAGCGGAGTCACCTAGTGCAG”: the binding signal was 6070 fluorescence intensity (a.u.). As for “CTCTCGCTCGCCATGATTGATCGAGCTCCACCTGCCAATTCGGAGTCACCTAGTGCAG”, the binding signal was 12900 fluorescence intensity (a.u.). On to “AATTTTCTTATGATTAGCATTTCTATTGCTATTAGATGATCGGAGTCACCTAGTGCAG”, for which the binding signal is 8930 fluorescence intensity (a.u.). The result for “CCCTTACTGATTGGACGGTCCCGCGCATAAGCATGCGCACCGGAGTCACCTAGTGCAG” reads 27800 fluorescence intensity (a.u.); that for “TGGAGTGGTGATTTGCTCTCTCTTGAGTGTTGATTAGTGGCGGAGTCACCTAGTGCAG”, 9250 fluorescence intensity (a.u.). The result for “CCATATAATTATGCTTGTTATTATGTGACAAAGAGCGGGTCGGAGTCACCTAGTGCAG” reads 25400 fluorescence intensity (a.u.); that for “TCACGATTAATTATATCATCATTTTGTATCCTTTGATTTCCGGAGTCACCTAGTGCAG”, 25200 fluorescence intensity (a.u.). The result for “ATATAATTAAATGATTAATTAATTAGTACCGTTTTACTTGCGGAGTCACCTAGTGCAG” reads 65500 fluorescence intensity (a.u.). Consider “GAAATTAAACTAATATTTCGGCCCATCAAGGGCTCGCTTGCGGAGTCACCTAGTGCAG”, for which the binding signal was 8580 fluorescence intensity (a.u.).
